Screens (PubChem)
Only some compounds are listed: those with a hit (about 5.7% of all), similar ones and a draw of the others.
HT1080 IDH1KD tx = kills HT-1080 cells with IDH1 knockdown; HT-1080 IDH1 knockdown viability, ATP luminescence, 48 h; Potency, µM (top dose mostly 46.1 µM), for the others: at the highest dose activity, negative = toxicity, actives largely listed as cytotoxic; 360,000 compounds, 2% hits;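 further: 0% = DMSO wells and -100% = cell-free medium wells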
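In this qHTS, HT-1080 cells depleted of IDH1 are exposed for 48 h at 37 °C to compound titrations. Toxicity is scored from CellTiter-Glo luminescence, with DMSO as full viability and medium alone as none.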
KB-3-1 cytotox = kills parental KB-3-1 adenocarcinoma cells. KB-3-1 viability, CellTiter-Glo ATP luminescence, 72 h. Potency, µM (doses to about 46.1 µM), most hits filed as cytotoxic. 400,000 compounds, 1.4% hits. AID 1347075; further: nearly all actives have a fitted effect of over 60% in size
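Luminescent ATP read-out (CellTiter-Glo) measures survival of drug-naive KB-3-1 cells after 72 h compound exposure at 37 °C. Titration series was screened from lowest to highest concentration, with DMSO vehicle plates as background controls.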
KB-V1 MDR tox = kills drug-selected multidrug resistant KB-V1 cells; KB-V1 MDR cells viability, CellTiter-Glo, 72 h; Potency, µM (titrated, usually from 46.1 µM), usual class: cytotoxic; 400,000 compounds, 3.4% hits; further: nearly all actives have a fitted effect of over 60% in size
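Cytotoxicity toward P-gp-expressing KB-V1 cells was determined as loss of CellTiter-Glo luminescence after 72 h at 37 degrees C. Compounds were tested in quantitative HTS format across a concentration range, with curves fitted to normalized data.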
HT1080NT lethal = kills 2HG-producing HT-1080-NT fibrosarcoma cells. HT-1080-NT fibrosarcoma viability, CellTiter-Glo ATP luminescence, 48 h. Potency, µM (titrated, usually from 46.1 µM), for inactives: at the top dose activity, negative = less viability, actives largely listed as cytotoxic. 360,000 compounds, 1.6% hits;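 further: NT is the 2HG producing partner of a matched IDH1 knockdown line; 0% = DMSO-treated cells and -100% = media-only wells without cells; nearly all actives have a fitted effect of over 55% in size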
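A 48-hour cytotoxicity screen used HT-1080-NT cells plated 2 hours before compound delivery. ATP-based CellTiter-Glo luminescence measured viability, normalized to DMSO and no-cell controls.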
An asterisk follows results filed as active; i = inactive; ? = inconclusive; · = no result given; [ ] = remark or other dose. The call rests on the fitted dose curve; in most records, active means well fitted curve in the direction sought with a large enough effect; inconclusive means small, poorly fitted or top-dose-only effect, or another doubt; inactive means no such curve, though single readings can be large; an effect the other way counts as inactive or inconclusive. Unless noted, on the % scale 0 is the no-effect control and ±100 the full control effect; potency means the concentration at half of the fitted maximal effect.

SMILES	HT1080 IDH1KD tx	KB-3-1 cytotox	KB-V1 MDR tox	HT1080NT lethal
COc1ccc(C2Nc3ccccc3C(=O)N2Cc2ccco2)cc1COc1c(C)cccc1C (stereo not drawn)	·	16µM*	i	·
COCc1cc(C)n(CC(=O)Nc2ccc(NC(C)=O)cc2)c(=O)c1C#N	·	i	i	·
N#CC1=C(N)S[C@H](C(=O)C23CC4CC(CC(C4)C2)C3)[C@H]1c1ccncc1	?	i	i	23µM*
CN(C)c1ccc(NC(=S)c2ccccn2)cc1	?	15µM*	?	?
OCCNCc1cc(Br)ccc1OCc1ccc(Cl)cc1Cl	?	?	15µM*	23µM*
CC1=C(C(=O)N2CCN(c3cccc(Cl)c3)CC2)C2(CCCCC2)OC1=O	·	i	i	·
O=C1c2ccccc2C(=O)N1c1cccc(N2C(=O)c3ccccc3C2=O)n1	·	i	i	·
CCSc1nnc(NC(=O)c2nc(S(=O)(=O)Cc3ccc(F)cc3)ncc2Cl)s1	?	?	i	?
Cc1ccc(F)cc1NC(=O)c1ccc(NS(=O)(=O)c2ccc(Br)s2)cc1	6%	i	16µM*	-2%
N#Cc1c(N)oc(-c2ccc3c(c2)OCO3)c1-c1ccc2c(c1)OCO2	4%	i	16µM*	2%
Cc1ccc2[nH]c3c(c2c1)CCNC3=O	-15%	?	5.8µM*	-4%
Nc1nc(N)c2cc(S(=O)(=O)c3cccc(C(F)(F)F)c3)ccc2n1	10µM*	?	?	13µM*
O=C(NC(=S)NCc1ccc(-c2nc3ccccc3s2)cc1)c1ccco1	?	i	?	?
Cc1cc(C)nc(SCc2cn3c(C)cccc3n2)n1	1%	i	i	0%
CN(C)C(=O)c1ccc2c(c1[N+](=O)[O-])C(=O)c1ccccc1C2=O	-16%	i	?	-18%
O=C(/C=C/c1ccc(O)c(O)c1)c1ccccc1O	-24%	?	?	-7%
COc1ccc(OC)c(S(=O)(=O)NCCc2sc(C)nc2C)c1	·	i	i	·
CSc1nnc(NC(=O)c2nc(S(=O)(=O)Cc3cccc(C)c3)ncc2Cl)s1	21µM*	16µM*	?	?
Cc1ccc(NC(=O)N2CCN(c3nnc(C)c4c(C)n(-c5ccccc5)nc34)CC2)cc1Cl	·	i	i	·
CCOC(=O)c1cnc(-n2nc(C)cc2C)nc1NC1CCCCC1	-15%	?	8.2µM*	?
Cc1cccc(C)c1N=Cc1c(O)n(-c2nccs2)c(=O)c2ccccc12	1%	i	23µM*	-5%
COc1ccccc1C(=O)NCC(=O)N1CC=C(c2ccccc2)CC1	0%	?	16µM*	-9%
O=C(Nc1cc(=O)[nH]c(=O)[nH]1)c1cccc(C(F)(F)F)c1	-9%	i	i	-10%
CN(C)c1ccc(C=Cc2nccc3ccccc23)cc1	21µM*	9.2µM*	i	?
O=C(NC(=S)NNC(=O)c1cnccn1)c1ccc(F)cc1	?	i	i	?
SMILES	HT1080 IDH1KD tx	KB-3-1 cytotox	KB-V1 MDR tox	HT1080NT lethal
O=C(NCC1CCN(Cc2cccc(Cl)c2)CC1)C1CCCN(c2ncnc3c2nc2n3CCCCC2)C1 (stereo not drawn)	?	i	i	21µM*
CC(=O)c1cccc(NC(=O)c2nc(-c3ccc(C)cc3)n3c2CCCCC3)c1	·	i	i	·
C=CCNC(=O)c1onc(CCl)c1C(=O)OC	26µM*	?	?	?
CCN(c1ccc(OCC(=O)OCC(=O)Nc2ccc(F)c(F)c2F)cc1)S(=O)(=O)c1ccccc1	18%	i	?	20%
CN1CCN(c2ccc(CNC(=O)C3Cc4c(-c5ccccc5Oc5ccccc5)ccnc4O3)cc2)CC1 (stereo not drawn)	21µM*	i	i	?
O=C(CN1C2=NCCCN2c2ccccc21)c1ccc(Cl)cc1Cl	-28%	?	13µM*	-18%
Fc1cccc(F)c1-n1c(CN2CCCCC2)csc1=S	?	23µM*	?	?
Cc1cc(=O)n(CC(=O)NCCC(C)C)c2c1c(C)nn2C	·	i	i	·
O=C(Nc1ccc(S(=O)(=O)N2CCCC2)cc1)c1ccc([N+](=O)[O-])o1	15µM*	?	?	16µM*
O=C(CSc1ccccc1Cl)NC1CCCc2ccccc21 (stereo not drawn)	0%	i	i	9%
Cc1ccc(C)c(N2CCN(C(=O)C3CCCCN3S(=O)(=O)c3ccc(F)cc3)CC2)c1 (stereo not drawn)	-11%	?	2.6µM*	-1%
Cc1cccc(NS(=O)(=O)c2ccc3c(c2)CCN3C(=O)C2CC2)c1C	·	i	i	·
Cc1cc(C)c2cc3c(N)c(C(=O)N4CCOCC4)sc3nc2c1	-6%	i	i	0%
CCCCN(CCCC)C(=O)c1cc(Cl)ccc1[N+](=O)[O-]	-6%	i	23µM*	-6%
O=C(CSc1nnc(CNC(=O)c2ccccc2F)n1-c1ccccc1)Nc1ccccc1F	·	i	i	·
CN(C)CCCNC(=O)C[C@H]1C[C@H](C(=O)N2CCCCC2)[C@@]2(CCc3ccccc3)c3[nH]c4cc(-c5ccco5)ccc4c3CCN2C1=O	?	?	?	26µM*
O=C(c1ccccc1)N(Cc1cccnc1)C1(C(=O)Nc2ccccc2)CCCCC1	-7%	?	10µM*	3%
CCCCSc1nnc([C@H](CC(C)C)NC(=O)OC(C)(C)C)o1	0%	i	i	3%
CCOC(=O)c1c(C)[nH]c(C(=O)N/N=C\c2ccccc2Cl)c1C	15µM*	?	?	?
O=[N+]([O-])c1ccc(N2CCOCC2)cc1O	-1%	i	i	?
Cc1nn2c(C)c(C(=O)NC(C)(C)C)cnc2c1-c1ccc(F)cc1	·	i	i	·
CC(=O)C1C(=O)C=C(c2cccs2)CC1c1ccccc1 (stereo not drawn)	-24%	i	i	-25%
CCCN1CNc2c(c(=O)[nH]c(=S)n2Cc2ccc(OC)c(OC)c2)C1	22%	·	·	10%
CCOCCCNCc1ccc(OC)cc1	21%	i	i	8%
O=C(NNc1ccc(O)cc1)c1ccc(Br)cc1	4.1µM*	i	i	?
O=C(Nc1cccc(C(=O)NC2CCCC2)c1)c1ccccc1	-11%	i	i	-5%
Cc1c(Cl)cccc1NC(=O)CSc1nc(=O)n(Cc2cccnc2)c2c1CCC2	·	i	i	·
O=C(O)c1ccccc1C(=O)N1CCN(Cc2ccc3c(c2)OCO3)CC1	18%	i	i	18%
